High-throughput results deposited in PubChem BioAssay by National Center for Advancing Translational Sciences (NCATS).
DT40 TDP1 CPT: growth inhibition of DT40 Tdp1-/-;hTDP1 cells with camptothecin (screen for TDP1 inhibitors); chicken DT40 Tdp1-/-;hTDP1 cells + 20 nM CPT, ATP luminescence, 48 h; Potency, µM (highest dose often 46.2 µM), for inactives: at the highest dose activity change, negative = growth inhibition, most hits filed as inhibitors; actives 12% (n = 420,000); also: potency is read from the fitted curve at half-maximal effect; nearly all actives have a fitted effect of over 55% in size
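Chicken DT40 Tdp1-/- cells complemented with human TDP1, 400 cells/well, exposed to compounds plus 20 nM camptothecin for at least 48 h at 37 C; viability read as ATP content by CellTiter-Glo luminescence.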
ELG1 DNA repair: blocks ELG1-dependent DNA repair in HEK293T cells | HEK293T ELG1-luciferase reporter, luminescence, 16 h; DNA damage induced by 5-fluorouridine | Potency, µM (titrated, usually from 46.1 µM), without a hit: top-dose activity change, negative = inhibition, most hits filed as inhibitors | actives 2.3% (n = 330,000) | AID 504467; also: potency is read from the fitted curve at half-maximal effect; nearly all actives have a fitted effect of over 55% in size
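HEK293T cells expressing luciferase-tagged ELG1 (2,000/well) received 5-Fluorouridine plus compound or DMSO for 16 hr at 37 °C. Luciferase was read by ONE-Glo luminescence after 30 min at room temperature.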
DT40 TDP1 no CPT: qHTS for Inhibitors of human tyrosyl-DNA phosphodiesterase 1 (TDP1): qHTS in cells in absence of CPT; Potency, µM (series often up to 46.2 µM), inactives show at the top dose activity change, negative = growth inhibition, most hits filed as inhibitors; actives 15% (n = 420,000); DT40 Tdp1-/- hTDP1 cells, no CPT, ATP luminescence, 48 h; also: potency is read from the fitted curve at half-maximal effect; nearly all actives have a fitted effect of over 55% in size
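Chicken DT40 Tdp1-/- cells complemented with human TDP1, screened without camptothecin (DMSO vehicle only), 400 cells/well. Compounds pin-transferred, cells incubated at 37 °C for at least 48 hr. Growth read as ATP-dependent luminescence (CellTiter-Glo, 30 min at RT).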
Giardia kill: kills Giardia lamblia; Giardia lamblia trophozoite viability; activity change, % at 7.66 µM, hits read low; actives 0.15% (n = 340,000); AID 540267; in the data active = activity change below about -80%; inconclusive = between about -30% and that limit;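 also: parasites exposed to compound for two days anaerobically before the ATP read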
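Trophozoite viability was measured as ATP-dependent luminescence, read 15-30 min after reagent addition. Before that, parasites at 100 cells/well were exposed to compounds for 48 h, anaerobically, at 37 deg C.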
IL1B secr inh: inhibitors of inflammasome signaling (IL-1 beta secretion); THP-1 LPS/ATP IL-1B secretion, AlphaLISA, 16 h; active compounds read low; activity change, % at 57.5 µM; actives 4.7% (n = 360,000); in the data active = activity change below about -50%; inconclusive = mostly about -30% to -49%
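Secreted IL-1B measured by AlphaLISA bead assay after 16 h compound exposure of THP-1 cells; compounds (final up to 57.5 uM) added 1 h before LPS (250 ng/mL) and ATP (1.25 mM) stimulation; lower signal means less secretion.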
TDP1 inh: blocks human tyrosyl-DNA phosphodiesterase 1. Q9NUW8. recombinant TDP1, AlphaScreen DNA substrate cleavage. Potency, µM (highest dose often 130 µM), for the others: top-dose activity change, negative = inhibition, hits mostly inhibitors. actives 0.28% (n = 350,000). AID 485290; also: potency is read from the fitted curve at half-maximal effect; nearly all actives have a fitted effect of over 40% in size
Target sequence (Q9NUW8 whole entry, looked up): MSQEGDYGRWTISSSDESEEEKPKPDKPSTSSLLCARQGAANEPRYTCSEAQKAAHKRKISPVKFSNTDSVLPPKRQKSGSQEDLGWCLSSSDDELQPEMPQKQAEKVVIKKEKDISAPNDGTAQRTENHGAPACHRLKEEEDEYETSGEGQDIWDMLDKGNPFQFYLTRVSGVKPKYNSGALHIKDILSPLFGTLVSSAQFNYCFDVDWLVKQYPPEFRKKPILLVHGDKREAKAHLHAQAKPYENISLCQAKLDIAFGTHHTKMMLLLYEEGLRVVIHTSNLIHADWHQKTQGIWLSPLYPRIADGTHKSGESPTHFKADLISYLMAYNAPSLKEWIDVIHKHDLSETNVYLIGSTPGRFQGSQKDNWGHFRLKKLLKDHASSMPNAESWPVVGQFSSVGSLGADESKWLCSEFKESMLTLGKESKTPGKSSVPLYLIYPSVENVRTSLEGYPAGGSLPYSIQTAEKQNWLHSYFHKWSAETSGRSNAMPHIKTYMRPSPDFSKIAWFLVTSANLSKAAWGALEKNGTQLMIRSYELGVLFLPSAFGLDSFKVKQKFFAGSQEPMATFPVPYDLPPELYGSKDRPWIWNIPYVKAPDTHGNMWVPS
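Recombinant E. coli-expressed Tdp1 (1 nM) preincubated with compound 15 min at RT, then 5'-biotin/3'-phosphotyrosine-FITC DNA substrate (15 nM) added for 5 min. AlphaScreen beads (10 ug/ml) added, 10 min RT; tyrosine-FITC cleavage read as signal loss.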
Active calls of the source: *; [ ] = another dose, or the depositor's remark. A selection: hits, their analogues and other compounds. The true share with any hit is near 19%. Unless noted, calls follow the shape of the dose curve; as a rule, active = well fitted curve in the direction sought with a large enough effect; inconclusive = small, poorly fitted or top-dose-only effect, or another doubt; inactive = no such curve, though single readings can be large; an effect the other way counts as inactive or inconclusive. % is scaled to controls: 0 for no effect and ±100 for the full control effect.

Cc1ccc2c(=O)cc(C(=O)Nc3sc4c(c3C(N)=O)CCCC4)oc2c1 was read as DT40 TDP1 CPT -21.1%, DT40 TDP1 no CPT -5.2% and TDP1 inh -2.5%.
`CCOC(=O)C1=CCN(S(=O)(=O)c2ccccc2C)C1c1ccc(Cl)cc1` (configuration not stated) gave DT40 TDP1 CPT inconclusive, DT40 TDP1 no CPT 14.6µM* and IL1B secr inh 7.6.
COc1ccc(C(=O)N2CCCCC2c2cc(C(=O)Nc3ccc(OC)cc3C)no2)cc1 (configuration not stated) was read as DT40 TDP1 CPT inconclusive, DT40 TDP1 no CPT inconclusive and IL1B secr inh -4.7.
Screening Cc1ccc2c(c1)cc1c(=O)n(CC(=O)NCCN3CCCC3)nc(C)n12 returned DT40 TDP1 CPT -19.7%, ELG1 DNA repair inconclusive, DT40 TDP1 no CPT -23.2%, Giardia kill -22.3, IL1B secr inh -9.8 and TDP1 inh -2.1%.
Screening Cc1ccc(NC(=O)C2CCN(C(=O)c3ccc(F)cc3)CC2)nc1 returned DT40 TDP1 CPT -11.5%, ELG1 DNA repair -18.1%, DT40 TDP1 no CPT -12.4%, Giardia kill -15.6, IL1B secr inh 11.8 and TDP1 inh -11.9%[0.505 µM].
Screening COc1ccc(-c2ccc(/C=N/N3C(=O)C4C5C=CC(C6CC56)C4C3=O)o2)c([N+](=O)[O-])c1 (configuration not stated) returned DT40 TDP1 CPT inconclusive, ELG1 DNA repair 18.4µM*, DT40 TDP1 no CPT 23.1µM*, Giardia kill 7.0, IL1B secr inh -1.1 and TDP1 inh 7.0%.
For CN(C)CCCN(Cc1ccccc1)C(=S)Nc1cccc(C(F)(F)F)c1 the results were DT40 TDP1 CPT 14.6µM*, ELG1 DNA repair 4.2%, DT40 TDP1 no CPT inconclusive, Giardia kill -18.5, IL1B secr inh 16.5 and TDP1 inh 2.7%.
`CC(C)(C)c1ccc(OCCCNC2CCCC2)cc1` gave DT40 TDP1 CPT inconclusive, ELG1 DNA repair 7.6%, DT40 TDP1 no CPT 29.1µM*, Giardia kill -8.2, IL1B secr inh -66.6* and TDP1 inh -5.5%.
Cc1cc(C)c(S(=O)(=O)Nc2cnc3ccccc3c2)c(C)c1 was read as DT40 TDP1 CPT inconclusive, ELG1 DNA repair inconclusive, DT40 TDP1 no CPT inconclusive, Giardia kill -4.5, IL1B secr inh -73.3* and TDP1 inh 4.5%.
COc1cc(C(=O)N(Cc2ccccc2)c2cccc(C)c2)ccc1OCC(=O)N1CCOCC1 was read as DT40 TDP1 CPT inconclusive, DT40 TDP1 no CPT 16.4µM* and IL1B secr inh -16.7.
`CC1(C(=O)Nc2cccc3ncccc23)CCN1C(=O)CCc1ccccc1` (configuration not stated) gave DT40 TDP1 CPT inconclusive, DT40 TDP1 no CPT inconclusive and IL1B secr inh 32.9.
Screening CCOC(=O)c1c(NC(=O)COc2ncnc3ccccc23)sc(C(C)=O)c1C returned DT40 TDP1 CPT 13µM*, ELG1 DNA repair inconclusive, DT40 TDP1 no CPT 13µM*, Giardia kill 2.5, IL1B secr inh 62.2 and TDP1 inh 0.6%.
COc1cc(NC(=O)c2noc(C)c2[N+](=O)[O-])c(OC)cc1Cl was read as DT40 TDP1 CPT 14.6µM*, ELG1 DNA repair 8.8%, DT40 TDP1 no CPT 6.51µM*, Giardia kill 2.2, IL1B secr inh -7.4 and TDP1 inh 4.7%.
Screening CCc1cccc(N2C(=O)CS(=O)(=O)C23C(=O)N(Cc2ccccc2)c2ccc(C)cc23)c1 (configuration not stated) returned DT40 TDP1 CPT inconclusive, DT40 TDP1 no CPT 18.4µM* and TDP1 inh -1.1%.
O=C(c1cc(-c2ccccc2Cl)nc2ccc(Br)cc12)N1CCN(c2ccccn2)CC1 was read as DT40 TDP1 CPT inconclusive, DT40 TDP1 no CPT inconclusive, Giardia kill -17.3 and IL1B secr inh -29.1.
COc1ccc(NC(=O)c2ccc(NC(=O)CN(C)CC(=O)Nc3c(C)cccc3C)cc2)cc1 was read as DT40 TDP1 CPT inconclusive, ELG1 DNA repair inconclusive, DT40 TDP1 no CPT inconclusive, Giardia kill -15.8, IL1B secr inh -11.6 and TDP1 inh 0.0%.
Screening COC(=O)c1ccc(NC(=O)C2C3C=CC(C3)C2C(=O)O)cc1 (configuration not stated) returned DT40 TDP1 CPT -5.6%, ELG1 DNA repair -5.5%, DT40 TDP1 no CPT 19.1%, Giardia kill -0.8 and IL1B secr inh 0.2.
Screening COc1ccc(N2N=NN(C(C)C)C2=C(Cl)c2nnnn2-c2ccc(OC)cc2)cc1 returned DT40 TDP1 CPT 5.8µM*, DT40 TDP1 no CPT 8.2µM* and Giardia kill 6.1.
`CCSc1nn(CC(=O)Nc2ccc(C(=O)OC)cc2)c(N)c1S(=O)(=O)c1ccc(C)cc1` gave DT40 TDP1 CPT 16.4µM*, DT40 TDP1 no CPT 20.6µM* and TDP1 inh 0.0%.
COc1cc(CN2CCN(CCCc3ccccc3)C(CCO)C2)cc(OC)c1O (configuration not stated) was read as DT40 TDP1 CPT 6.51µM*, ELG1 DNA repair -7.9%, DT40 TDP1 no CPT 6.51µM*, Giardia kill 24.2 and IL1B secr inh 21.4.
Screening O=C(CN1C(=O)COc2ccccc21)NCc1ccc(C(=O)O)cc1 returned DT40 TDP1 CPT -0.8%, ELG1 DNA repair 4.8%, DT40 TDP1 no CPT -1.2%, Giardia kill 9.9, IL1B secr inh -7.7 and TDP1 inh 7.7%.
CC1(C(=O)NS(C)(=O)=O)CCN1C(=O)Cc1ccc(-c2ccccc2)cc1 (configuration not stated) was read as DT40 TDP1 CPT -10.5%, DT40 TDP1 no CPT -4.0% and IL1B secr inh 5.2.
For O=C(Nc1nnc(S(=O)(=O)N2CCCC2)s1)c1ccccc1F the results were DT40 TDP1 CPT -6.2%, ELG1 DNA repair 20.9%, DT40 TDP1 no CPT inconclusive, Giardia kill 2.6, IL1B secr inh -58.9* and TDP1 inh -1.3%.
`Cc1nn(C)c(C)c1CNC(=O)c1nn2c(c1Cl)NC(c1cccs1)CC2C(F)(F)F` (configuration not stated) gave DT40 TDP1 CPT 16.4µM*, ELG1 DNA repair inconclusive, DT40 TDP1 no CPT 9.2µM*, Giardia kill 9.8, IL1B secr inh 15.2 and TDP1 inh -1.0%.
For Cc1ccc(-c2nc(-c3cccnc3)no2)c(C)c1 the results were DT40 TDP1 CPT -26.7%, ELG1 DNA repair inconclusive, DT40 TDP1 no CPT inconclusive, Giardia kill -24.4, IL1B secr inh 80.4 and TDP1 inh 7.7%.
CCOc1ccccc1CN(CCc1ccc2c(c1)OCO2)Cc1ccccn1 was read as DT40 TDP1 CPT inconclusive, ELG1 DNA repair inconclusive, DT40 TDP1 no CPT 16.4µM*, Giardia kill -9.7, IL1B secr inh -10.1 and TDP1 inh 3.0%.
